Laboratory results as given in PubChem BioAssay (NCI).
About 79,000 compounds went through this panel and 15% of them were active in at least one assay; those are over-represented in the sample as a whole. Activity calls are given as the source filed them. No stated cut-off is given here; in the data, active means growth inhibition above about 70%; inactive means the rest.

Columns and labels:
[1] = NCI Yeast Anticancer Drug Screen. Data for the rad50 strain (AID 155);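 further: 0% = growth of vehicle-only cultures of the same strain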; settings: S. cerevisiae rad50 strain growth inhibition; at 50.0 µM; active compounds read high
Procedure, shortened: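 Cells are treated with compound, grown, and their growth is then scored against vehicle-only cultures of the same repair-deficient yeast strain.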

[2] = NCI Yeast Anticancer Drug Screen. Data for the mec2-1 strain (AID 157); settings: S. cerevisiae mec2-1 strain, at 50.0 µM, active compounds read high
Procedure, shortened: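 Yeast mec2-1 mutant treated with compound. Readout: growth inhibition vs vehicle controls.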

[3] = NCI Yeast Anticancer Drug Screen. Data for the sgs1 mgt1 strain (AID 161);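 further: 0% = growth of cultures given vehicle only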; settings: S. cerevisiae sgs1 mgt1 strain, at 50.0 µM, active compounds read high
Procedure, shortened: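 Mutant yeast exposed to compound; growth scored against vehicle-only wells.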

[4] = NCI Yeast Anticancer Drug Screen. Data for the cln2 rad14 strain (AID 165);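 further: 0% = growth equal to vehicle treated cultures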; settings: S. cerevisiae cln2 rad14 strain, at 50.0 µM, active compounds read high
Procedure, shortened: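 cln2 rad14 yeast strain; compound exposure; growth inhibition read vs vehicle controls.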

[5] = NCI Yeast Anticancer Drug Screen. Data for the bub3 strain (AID 167); settings: S. cerevisiae bub3 mutant strain, at 50.0 µM, active compounds read high
Procedure, shortened: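 Part of a panel of yeast mutants defective in DNA damage repair or cell cycle regulation. Each strain is grown with compound, and inhibition is calculated relative to solvent-treated cultures.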

[6] = NCI Yeast Anticancer Drug Screen. Data for the mlh1 rad18 strain (AID 175); settings: S. cerevisiae mlh1 rad18 strain growth inhibition; at 50.0 µM; active compounds read high
Procedure, shortened: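 Yeast w/ defined DNA-repair lesions; compound exposure; growth vs vehicle controls → % inhibition.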

Measured: growth inhibition

COC(OC)c1ccccc1CO
inactive: [1] -7.6% | [2] -28.5% | [3] -6.1% | [4] -41.5% | [5] 3.65% | [6] -14.8%

C(CC1CCNCC1)CC1CCNCC1
inactive: [1] -39.7% | [2] -19.1% | [3] -20.3% | [4] -23.8% | [5] 12.2% | [6] -64.7%

CC(C)(C[NH-])C[NH-].[Cl][Pt+2][Cl]
inactive: [1] -22.3% | [2] 13.3% | [3] 20.2% | [4] 18.6% | [5] 16.6%
active: [6] 87.7%

Cc1ccc(NC(=O)C2C3CC4OC(=O)C2C4C3)cc1 (stereo unspecified)
inactive: [1] -10.6% | [2] -4.45% | [3] 11.5% | [4] 0.55% | [5] 18.6% | [6] -16.6%

COC1/C=C/OC2(C)Oc3c(C)c(O)c4c(O)c(c(/C=N/OC/C=C(\C)CCC=C(C)C)c(O)c4c3C2=O)NC(=O)C(C)=C/C=C/C(C)C(O)C(C)C(O)C(C)C(OC(C)=O)C1C (stereo unspecified)
inactive: [1] -0.15% | [2] -0.5% | [3] -2.65% | [4] -10.9% | [5] -8.95% | [6] 30.4%

O=[N+]([O-])c1ccc(/C(=N/Nc2ccccc2)c2ccc(Cl)cc2)cc1
inactive: [1] 13.2% | [2] 2.1% | [3] 1.65% | [4] -14.1% | [5] 9.8% | [6] 4.1%

CC(=O)CC(=O)OC1CCCC(C)C1 (stereo unspecified)
inactive: [1] -9.55% | [2] 1% | [3] -17.9% | [4] -39.4% | [5] -22.8% | [6] -15.2%

CC(C)NCCO
inactive: [1] 23.1% | [2] -3% | [3] -1.85% | [4] 21.2% | [5] 0.3% | [6] 12.3%

NNC(=O)CCC(=O)Nc1ccc(Cl)cc1Cl
inactive: [1] -19.9% | [2] 0.65% | [3] -8.25% | [4] 26.9% | [5] 5.1% | [6] 30.9%

O=C1CC2CCC(C1)S2=O (stereo unspecified)
inactive: [1] 19.6% | [2] -10.5% | [3] 17.5% | [4] 23% | [5] 12.8% | [6] 18.5%

O=C(Cc1ccc([N+](=O)[O-])c([N+](=O)[O-])c1CC(=O)C(=O)Nc1cc(Cl)ccc1Cl)C(=O)Nc1cc(Cl)ccc1Cl
inactive: [1] -16% | [2] -23.8% | [3] -14.8% | [4] 12.3% | [5] 25.1% | [6] -4.3%

Cc1sc2ncnc(Cl)c2c1C
inactive: [1] 1.95% | [2] 13.2% | [3] -1.4% | [4] -23% | [5] 4.45% | [6] 4.05%

CC(C)N(CCSC(=O)N1c2ccccc2Sc2cccnc21)C(C)C
inactive: [1] -2% | [2] 0.8% | [3] -18.9% | [4] -12.3% | [5] 1.45% | [6] 1.6%

N#C/C(=C\c1ccccc1[N+](=O)[O-])C(=O)O
inactive: [1] 36.5% | [2] 0.45% | [3] 23.2% | [4] 16.9% | [5] -19% | [6] 3.7%

N#C/C(=C/c1cccc2ccccc12)C(=O)c1ccccc1
inactive: [1] 36.9% | [2] -2.75% | [3] 3.6% | [4] 26.9% | [5] -3.75% | [6] -5.5%

O=C(O)C1CC=CCC1C(=O)O (stereo unspecified)
inactive: [1] 8.5% | [2] -7.45% | [3] -12.4% | [4] -45.9% | [5] 1.4% | [6] 9.95%

Cc1cc(OCCCC(=O)O)ccc1Cl
inactive: [1] 51.8% | [2] 30.7% | [3] 54.1% | [4] 34.9% | [5] 49.1% | [6] 52.1%

S=c1s/c(=C\c2ccccc2)c2nc3ccccc3n12
inactive: [1] 7.15% | [2] 9.2% | [3] -9.4% | [4] -46.7% | [5] 13.9% | [6] 4.75%

CCC(=C(C#N)C#N)c1cc(OC)c(OC)c(OC)c1
inactive: [1] -43% | [2] -31.8% | [3] -24.2% | [4] -16.2% | [5] -26.5% | [6] -13.8%

COC(=O)[C@@]1(C(C)CC(=O)O)CCCCC1=O (stereo partly specified)
inactive: [1] -11.6% | [2] -16.4% | [3] -38.2% | [4] -7.35% | [5] -20.8% | [6] -13.2%

NC(CCCO)C(=O)O (stereo unspecified)
inactive: [1] -21.1% | [2] -6.7% | [3] -24.1% | [4] 8.6% | [5] -26.6% | [6] -26.1%

C/C(=N/Nc1ccc([N+](=O)[O-])cc1[N+](=O)[O-])c1ccc(Sc2ccc(/C(C)=N/Nc3ccc([N+](=O)[O-])cc3[N+](=O)[O-])cc2)cc1
inactive: [1] -13.2% | [2] -21.1% | [3] -10.3% | [4] -19.4% | [5] -14.9% | [6] -23.4%

CCOc1ccccc1Nc1nc(C)c(C(=O)CC(=O)C(=O)Nc2ccccc2)s1
inactive: [1] 45.9% | [2] 5.4% | [3] 28.2% | [4] 9.45% | [5] 29.9% | [6] 12.9%

O=C(c1ccccc1)[C@H]1Nc2ccc(Cl)cc2[C@H]2CCC[C@@H]12
inactive: [1] -2.4% | [2] -30.2% | [3] 0.1% | [4] 10.2% | [5] -14.6% | [6] -17.1%

NC(CC(=O)OCc1ccccc1)C(=O)OCc1ccccc1 (stereo unspecified)
inactive: [1] 9.1% | [2] 9.3% | [3] 16.1% | [4] -5.9% | [5] 3.55% | [6] 4.15%

CC(=O)c1cccc(NCn2nnc3ccccc32)c1
inactive: [1] -47.5% | [2] -8.65% | [3] -62.3% | [4] -4.25% | [5] -45.4% | [6] -34.5%

CCC/C=C(/CC)COC(C)=O
inactive: [1] 3.15% | [2] -19.1% | [3] -6.6% | [4] -7.25% | [5] -5.35% | [6] -3.85%

CCOC(=O)C(C(=O)OCC)C(=O)c1cc(OC)c(OC)c(OC)c1
inactive: [1] 4.55% | [2] 10.6% | [3] -1.35% | [4] 7.35% | [5] 2.55% | [6] 6.5%

COC1=CCC2=C(CCO2)C1
inactive: [1] 5.3% | [2] 0.35% | [3] -6.9% | [4] -18.5% | [5] -7.1% | [6] 1.1%

CCOC(=O)/C(O)=C/c1cc(=O)n(C)c2ccccc12
inactive: [1] -6.6% | [2] 10.7% | [3] -5.8% | [4] -21.8% | [5] -9.9% | [6] -17.4%

COC(=O)c1ccc(C(=O)OC)c2nc3cc(C)c(C)cc3nc12
inactive: [1] -0.7% | [2] 20.7% | [3] 0.1% | [4] -7.1% | [5] 5.35% | [6] 12%

CCC(=O)Oc1ccc(CCC(C)=O)cc1
inactive: [1] -0.55% | [2] -6.35% | [3] -14.2% | [4] -38.9% | [5] -10.6% | [6] 30.5%

COC1N(c2ccccc2)CCN1c1ccccc1
inactive: [1] 3.05% | [2] 6.1% | [3] -23.2% | [4] 4.75% | [5] 5.55% | [6] 8.3%

CC(=O)Nc1ccc(/C=C2\SC(=S)N(C=C(C#N)C#N)C2=O)cc1
inactive: [1] 3.95% | [2] 12.2% | [3] -10.4% | [4] 38.5% | [5] 15.2% | [6] -2.35%

COC(=O)CC(CC(=O)OC)N1CC=CC1
inactive: [1] -12.9% | [2] 10.5% | [3] -5.95% | [4] -15.1% | [5] 5.35% | [6] 31.6%

O=S(O)CCCSSc1ccccc1
inactive: [1] 38.5% | [2] 22.4% | [3] 40.1% | [4] 56.1% | [5] 40.7% | [6] 67.2%

C#CCOc1c(C(=O)OCC)c(=O)n(C)c2ccccc12
inactive: [1] -10% | [2] -17.1% | [3] 12.8% | [4] 9.4% | [5] 3.55% | [6] 1.7%

CC1(C)OC2COC(CNCC3OCC4OC(C)(C)OC34)C2O1 (stereo unspecified)
inactive: [1] 3% | [2] -14.4% | [3] -6.75% | [4] -22.3% | [5] -14.8% | [6] 4.55%

CCCCCCCOC(=O)C(N)c1ccccc1 (stereo unspecified)
inactive: [1] -5.2% | [2] -32.1% | [3] -22.4% | [4] 7.5% | [5] -7.6% | [6] 4.1%

O=C(Nc1cc2cc([N+](=O)[O-])ccc2oc1=O)c1cccs1
inactive: [1] -12.2% | [2] -30.7% | [3] -6.8% | [4] 4.85% | [5] -40.2% | [6] -15.6%

Nc1cc2c(cc1I)-c1ccccc1C2O (stereo unspecified)
inactive: [1] 1.65% | [2] 4.55% | [3] -12.8% | [4] -2.9% | [5] 11.2% | [6] -8.75%
